Reference: ChEMBL document CHEMBL2218924, “A broad activity screen in support of a chemogenomic map for kinase signalling research and drug discovery” (Biochem J, 2013)

Legend:
[1] = molecular target: T1, Serine/threonine-protein kinase TAO3 (Homo sapiens) (UniProt Q9H2K8); settings: at 10 µM
T1 sequence (whole entry): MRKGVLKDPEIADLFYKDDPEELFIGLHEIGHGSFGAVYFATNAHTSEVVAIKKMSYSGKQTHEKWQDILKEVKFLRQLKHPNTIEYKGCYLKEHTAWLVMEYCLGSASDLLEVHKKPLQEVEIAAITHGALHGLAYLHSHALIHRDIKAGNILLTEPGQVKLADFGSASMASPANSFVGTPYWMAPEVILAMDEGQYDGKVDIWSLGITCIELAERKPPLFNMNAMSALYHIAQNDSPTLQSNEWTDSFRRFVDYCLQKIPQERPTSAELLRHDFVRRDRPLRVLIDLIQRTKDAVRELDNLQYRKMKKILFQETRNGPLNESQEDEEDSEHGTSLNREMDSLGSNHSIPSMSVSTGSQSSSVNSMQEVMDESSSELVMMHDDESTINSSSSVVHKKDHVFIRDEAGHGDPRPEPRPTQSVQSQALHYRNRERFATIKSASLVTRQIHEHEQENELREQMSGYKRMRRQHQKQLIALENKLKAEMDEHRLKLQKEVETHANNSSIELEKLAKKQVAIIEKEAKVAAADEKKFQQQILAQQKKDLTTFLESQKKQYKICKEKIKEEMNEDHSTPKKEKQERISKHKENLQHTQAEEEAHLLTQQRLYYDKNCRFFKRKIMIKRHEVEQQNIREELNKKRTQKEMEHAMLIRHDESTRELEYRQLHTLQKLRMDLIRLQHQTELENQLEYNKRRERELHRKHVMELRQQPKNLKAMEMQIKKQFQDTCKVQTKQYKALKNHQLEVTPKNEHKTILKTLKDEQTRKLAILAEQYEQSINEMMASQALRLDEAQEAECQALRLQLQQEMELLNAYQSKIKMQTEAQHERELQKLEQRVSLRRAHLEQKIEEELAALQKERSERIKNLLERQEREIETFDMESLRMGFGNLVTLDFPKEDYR

[2] = molecular target: T2, Serine/threonine-protein kinase TBK1 (Homo sapiens) (UniProt Q9UHD2); settings: at 1 µM
T2 sequence (whole entry): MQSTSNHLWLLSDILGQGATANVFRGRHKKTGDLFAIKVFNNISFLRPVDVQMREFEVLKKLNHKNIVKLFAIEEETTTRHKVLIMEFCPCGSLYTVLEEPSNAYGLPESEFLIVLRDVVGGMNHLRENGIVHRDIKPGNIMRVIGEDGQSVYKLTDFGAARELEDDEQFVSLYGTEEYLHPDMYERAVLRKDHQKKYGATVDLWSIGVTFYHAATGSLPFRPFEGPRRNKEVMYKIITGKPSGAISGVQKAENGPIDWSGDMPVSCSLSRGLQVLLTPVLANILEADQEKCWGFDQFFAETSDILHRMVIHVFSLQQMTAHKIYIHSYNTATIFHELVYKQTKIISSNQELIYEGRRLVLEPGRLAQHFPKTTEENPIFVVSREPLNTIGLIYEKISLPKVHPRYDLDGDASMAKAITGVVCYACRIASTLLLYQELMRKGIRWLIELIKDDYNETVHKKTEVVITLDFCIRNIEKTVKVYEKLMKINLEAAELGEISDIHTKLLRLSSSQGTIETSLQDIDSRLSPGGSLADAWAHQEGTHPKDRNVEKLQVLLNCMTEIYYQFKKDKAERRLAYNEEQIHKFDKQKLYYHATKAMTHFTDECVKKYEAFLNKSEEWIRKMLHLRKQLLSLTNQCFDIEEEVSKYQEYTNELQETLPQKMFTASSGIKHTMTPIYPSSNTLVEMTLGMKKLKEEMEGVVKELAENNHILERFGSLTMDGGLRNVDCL

[3] = molecular target: T2, Serine/threonine-protein kinase TBK1 (Homo sapiens); settings: at 10 µM
[4] = molecular target: T3, TGF-beta receptor type-1 (Homo sapiens) (UniProt P36897); settings: at 10 µM
T3 sequence (whole entry): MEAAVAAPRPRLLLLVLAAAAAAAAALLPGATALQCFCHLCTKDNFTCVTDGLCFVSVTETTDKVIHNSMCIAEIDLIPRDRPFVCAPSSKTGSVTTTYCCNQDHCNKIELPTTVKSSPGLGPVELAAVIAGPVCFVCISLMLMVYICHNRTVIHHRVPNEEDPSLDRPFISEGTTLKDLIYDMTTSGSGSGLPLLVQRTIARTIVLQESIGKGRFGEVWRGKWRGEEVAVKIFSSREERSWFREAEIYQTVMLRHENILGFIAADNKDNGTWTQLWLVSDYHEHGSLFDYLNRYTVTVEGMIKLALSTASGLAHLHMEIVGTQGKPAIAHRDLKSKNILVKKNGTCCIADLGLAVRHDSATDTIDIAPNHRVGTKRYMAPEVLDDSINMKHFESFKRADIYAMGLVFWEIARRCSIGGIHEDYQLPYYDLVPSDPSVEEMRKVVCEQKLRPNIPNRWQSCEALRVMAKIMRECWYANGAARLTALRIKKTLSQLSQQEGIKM

[5] = molecular target: T4, Inhibitor of nuclear factor kappa-B kinase subunit alpha (Homo sapiens) (UniProt O15111); settings: at 1 µM
T4 sequence (whole entry): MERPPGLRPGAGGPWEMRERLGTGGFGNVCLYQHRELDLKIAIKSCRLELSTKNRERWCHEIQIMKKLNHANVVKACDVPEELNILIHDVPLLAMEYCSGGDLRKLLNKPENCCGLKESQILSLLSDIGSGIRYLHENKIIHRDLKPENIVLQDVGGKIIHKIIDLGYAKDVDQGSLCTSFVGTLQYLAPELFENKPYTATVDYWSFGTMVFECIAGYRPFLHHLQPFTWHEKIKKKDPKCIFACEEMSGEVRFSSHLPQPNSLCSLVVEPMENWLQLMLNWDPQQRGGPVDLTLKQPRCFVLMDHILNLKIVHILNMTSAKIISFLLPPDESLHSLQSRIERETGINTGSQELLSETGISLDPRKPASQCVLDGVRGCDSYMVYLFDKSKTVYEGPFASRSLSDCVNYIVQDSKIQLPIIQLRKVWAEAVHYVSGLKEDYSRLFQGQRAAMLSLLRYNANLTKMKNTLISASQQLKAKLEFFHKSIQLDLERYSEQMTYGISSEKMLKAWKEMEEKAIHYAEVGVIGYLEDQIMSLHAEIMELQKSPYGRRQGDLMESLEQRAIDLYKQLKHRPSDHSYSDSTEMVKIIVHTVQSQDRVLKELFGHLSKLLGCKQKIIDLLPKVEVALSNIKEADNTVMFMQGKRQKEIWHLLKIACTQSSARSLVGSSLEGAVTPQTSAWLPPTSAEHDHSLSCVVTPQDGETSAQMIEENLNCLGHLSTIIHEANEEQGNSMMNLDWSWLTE

[6] = molecular target: T4, Inhibitor of nuclear factor kappa-B kinase subunit alpha (Homo sapiens); settings: at 10 µM
[7] = molecular target: T5, Inhibitor of nuclear factor kappa-B kinase subunit beta (Homo sapiens) (UniProt O14920); settings: at 1 µM
T5 sequence (whole entry): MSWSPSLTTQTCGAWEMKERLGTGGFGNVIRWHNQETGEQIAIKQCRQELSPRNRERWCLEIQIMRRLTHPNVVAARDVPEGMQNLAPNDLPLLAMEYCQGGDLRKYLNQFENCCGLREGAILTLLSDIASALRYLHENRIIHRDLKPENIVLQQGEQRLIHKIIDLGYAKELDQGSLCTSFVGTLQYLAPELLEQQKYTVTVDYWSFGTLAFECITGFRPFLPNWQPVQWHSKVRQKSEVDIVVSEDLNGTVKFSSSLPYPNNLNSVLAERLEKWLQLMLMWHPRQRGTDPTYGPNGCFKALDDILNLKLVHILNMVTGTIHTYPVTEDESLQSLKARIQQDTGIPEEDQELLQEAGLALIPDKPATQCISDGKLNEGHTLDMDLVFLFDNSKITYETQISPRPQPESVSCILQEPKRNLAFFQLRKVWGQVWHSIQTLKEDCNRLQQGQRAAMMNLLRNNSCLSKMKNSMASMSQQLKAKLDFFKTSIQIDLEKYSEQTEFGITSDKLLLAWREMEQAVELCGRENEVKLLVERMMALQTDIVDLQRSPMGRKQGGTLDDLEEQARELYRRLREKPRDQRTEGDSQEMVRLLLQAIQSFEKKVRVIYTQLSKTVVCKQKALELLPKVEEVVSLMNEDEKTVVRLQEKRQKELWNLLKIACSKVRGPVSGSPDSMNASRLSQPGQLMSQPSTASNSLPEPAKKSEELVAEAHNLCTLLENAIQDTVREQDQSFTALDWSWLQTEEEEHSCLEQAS

Question: `c1ccc(-c2cnc(Nc3ccc(OCCN4CCCC4)cc3)s2)cc1` was tested. Which residual activity [1] did it give?
Answer: Its residual activity is 27%.

Question: What about the residual activity [2] of the same compound?
Answer: Its residual activity is 70%.

Question: And the residual activity [3]?
Answer: Its residual activity is 23%.

Question: What about the residual activity [4] of the same compound?
Answer: The residual activity was 74%.

Question: And the residual activity [5]?
Answer: The residual activity was 77%.

Question: What about the residual activity [6] of the same compound?
Answer: The residual activity was 66%.

Question: What about the residual activity [7] of the same compound?
Answer: The residual activity was 116%.
